For 40 molecules, Potency results are on record in PubChem BioAssay (Tox21).

Inconclusive results are not listed. Where a call stands in place of a potency, no number is given. The source made the active and inactive calls. The call rests on the fitted dose curve.

The assay is described as follows: qHTS assay for small molecule disruptors of the mitochondrial membrane potential - cell viability (AID 720634).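 Further: human HepG2 liver cancer cells; nearly all actives have a fitted effect of over 20% in size.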 As to conditions: HepG2 viability, ATP luminescence (CellTiter-Glo), 1 h; series mostly up to 83.2 µM. An excerpt:
U.S. Tox21 Program National Center for Advancing Translational Sciences [NCATS] NIH Chemical Genomics Center [NCGC] U.S. Environmental Protection Agency [EPA] National Institutes of Environmental Health Sciences [NIEHS] National Toxicology Program [NTP] U.S. Food and Drug Administration [FDA] Tox21 Assay Overview: Mitochondrial membrane potential (MMP), one of the parameters for mitochondrial function, is generated by mitochondrial electron transport chain that creates an electrochemical gradient by a series of redox reactions. This gradient drives the synthesis of ATP, a crucial molecule for various cellular processes. Measuring MMP in living cells is commonly used to assess the effect of chemicals on mitochondrial function; decreases in MMP can be detected using lipophilic cationic fluorescent dyes. […] The dye accumulates in the mitochondria of healthy cells as aggregates, with red fluorescence. The mitochondrial potential decreases and the dye could not accumulate in the mitochondria and remains in the cytoplasm in monomers, with green fluorescence. In addition to the mitochondrial potential assay, these cells were also used to test the cytotoxicity by determining the cell viability in the culture based on the quantitation of ATP present. The cytotoxicity was measured in the same assay well of MMP assay.
Tox21 Assay Protocol Summary: 2,000 HepG2 cells in 5 uL/well were dispensed into black, clear-bottom 1536-well plates using a Multidrop Combi (Thermo Scientific) dispenser. The assay plates were incubated for an overnight at 37 C to allow cells to attach to the wells, followed by the transfer of 23 nL compound or DMSO vehicle by a pin tool (Kalypsys). The plates were incubated for 1 hr at 37 C and 5% CO2, followed by the addition of 5 uL of 2X m-MPI dye into each well using Flying Reagent Dispenser (Aurora Discovery) and then CellTiter-Glo reagent was added at 4 uL/well and incubated 30 min at room temperature. Then luminescence intensity was quantified on a ViewLux CCD-based plate reader.
With `CCCCCCCCCCCCCCCCOP(=O)([O-])OCC[N+](C)(C)C`, the Potency entry was “inactive”.

For `COC(=O)c1ccc(OC)cc1`, the Potency result was “inactive”.

Turning to `Nc1ccc(Oc2ccc(N)c(N)c2)cc1`, the Potency entry is “inactive”.

With `O=C(C(Cl)Cl)N1CCOC12CCCCC2`, the Potency result is “inactive”.

Consider `CC(C)CC(=O)OCc1ccccc1`, for which the Potency entry is “inactive”.

Take `CCCCC1CCC(=O)O1` (stereo not given): the Potency entry was “inactive”.

As for `FC(F)(F)C(Cl)(Cl)Cl`, the Potency entry is “inactive”.

For `CCN(CC)C(=O)N(CC)CC`, the Potency result is “inactive”.

`C=CCc1cc(OC)c(O)c(C(=O)NCCO)c1`: the Potency result was “inactive”.

Consider `CC(C)=CCC[C@](C)(O)[C@@H]1CC=C(C)CC1`, for which the Potency result was “inactive”.

As for `CC[C@H]1CC[C@H](NCc2cc3c(cc2OC)[C@H]2C[C@H]2C(=O)N3C)[C@H](c2ccccc2)N1`, the Potency entry was “inactive”.

As to `NC/C=C/C(=O)O`, the Potency entry is “inactive”.

`CCC(=O)Nc1ccc(O)cc1`: the Potency entry was “inactive”.

For `O=C1C=CC(=O)O1`, the Potency entry was “inactive”.

In the case of `CCCCNCCCC`, the Potency result is “inactive”.

`CC/C=C\CCOC(=O)C(C)C`: the Potency entry was “inactive”.

For `CCOC(=O)NCCC[Si](OCC)(OCC)OCC`, the Potency entry was “inactive”.

Turning to `CCN(O)CC`, the Potency result was “inactive”.

For the molecule `CC(=O)OC(C)OC(C)=O`, the Potency result is “inactive”.

In the case of `O=C(Cl)c1cccc([N+](=O)[O-])c1`, the Potency entry was “inactive”.

As for `CCN1CC(CCN2CCOCC2)C(c2ccccc2)(c2ccccc2)C1=O` (stereo not given), the Potency result is “inactive”.

For `C[C@@H]1CN(c2c(F)c(F)c3c(=O)c(C(=O)O)cn(C4CC4)c3c2F)C[C@H](C)N1`, the Potency entry was “inactive”.

For the molecule `CCOc1ccccc1N`, the Potency entry is “inactive”.

With `CCC(=O)c1ccc2c(c1)N(CCCN(C)C)c1ccccc1S2`, the Potency entry was “inactive”.

With `CCc1cc(Cl)c(OC)c(C(=O)NC[C@@H]2CCCN2CC)c1O`, the Potency result was “inactive”.

With `CC/C=C\CCOC(=O)CCCCC`, the Potency result was “inactive”.

For the molecule `N#Cc1ccc(C(c2ccc(C#N)cc2)n2cncn2)cc1`, the Potency result was “inactive”.

Consider `CC(C)C1=CC2=CC[C@@H]3[C@](C)(CCC[C@@]3(C)C(=O)O)[C@H]2CC1`, for which the Potency result is “inactive”.

As for `C=CC(C)(O)CC/C=C(\C)CCC=C(C)C` (stereo not given), the Potency entry is “inactive”.

Consider `COc1ccccc1N1CCN(CCCNc2cc(=O)n(C)c(=O)n2C)CC1`, for which the Potency result is “inactive”.

For `O=c1[nH]c(=O)n([C@H]2C[C@H](O)[C@@H](CO)O2)cc1C(F)(F)F`, the Potency result is “inactive”.

As for `CCCCCCC`, the Potency entry was “inactive”.

`FC(F)(F)c1ccccc1`: the Potency result is “inactive”.

Turning to `COc1ccc(S(=O)(=O)Nc2nnc(CC(C)C)s2)cc1`, the Potency entry is “inactive”.

Consider `O=Cc1ccc(F)c(Br)c1`, for which the Potency entry is “inactive”.

Consider `COc1cc(C)ccc1C(C)C`, for which the Potency result is “inactive”.

As to `CCN(CC)CCNC(=O)COc1ccc(Cl)cc1`, the Potency result was “inactive”.

On to `C1CSCCS1`, for which the Potency result was “inactive”.

`O=[N+]([O-])c1nccn1CO[C@@H](CO)[C@H](O)CO`: the Potency result was “inactive”.

Take `O=c1oc2c(O)c(O)cc3c(=O)oc4c(O)c(O)cc1c4c23`: the Potency result was “inactive”.
